{"source": "PubChem BioAssay (NCATS)", "key": {"[1]": {"molecular_target": "Retinaldehyde dehydrogenase 3 (Homo sapiens) (UniProt P47895)", "test": "qHTS for Inhibitors of the Aldehyde Dehydrogenase Family (ALDH1A3) Confirmatory screens (AID 2061311); note: potency is the fitted concentration of half-maximal effect; nearly all actives have a fitted effect of over 60% in size"}, "[2]": {"molecular_target": "Retinal dehydrogenase 2 (Homo sapiens) (UniProt O94788)", "test": "qHTS for Inhibitors of the Aldehyde Dehydrogenase Family (ALDH1A2) Confirmation screens (AID 2061314); note: nearly all actives have a fitted effect of over 65% in size; note: potency is the fitted concentration of half-maximal effect"}, "[3]": {"molecular_target": "Retinaldehyde dehydrogenase 3 (Homo sapiens) (UniProt P47895)", "test": "qHTS for Inhibitors of the Aldehyde Dehydrogenase Family (ALDH1A3) Primary screen (AID 2061315)"}, "[4]": {"molecular_target": "Aldehyde dehydrogenase 1A1 (Homo sapiens) (UniProt P00352)", "test": "qHTS for Inhibitors of the Aldehyde Dehydrogenase Family (ALDH1A1) Confirmatory screens (AID 2061316); note: potency is the fitted concentration of half-maximal effect; nearly all actives have a fitted effect of over 65% in size"}, "[5]": {"molecular_target": "Retinaldehyde dehydrogenase 3 (Homo sapiens) (UniProt P47895)", "test": "qHTS for Inhibitors of the Aldehyde Dehydrogenase Family (ALDH1A3) Validation screen (AID 2061312); note: nearly all actives have a fitted effect of over 45% in size"}}, "note": "Results filed as inconclusive are left out. Where a call stands in place of a potency, no number is given. Unmarked numbers belong to inactive results. Active and inactive are the calls of the source. Calls come from the whole dose curve; as a rule, active = well fitted inhibition curve with a large enough effect; inconclusive = small, poorly fitted or top-dose-only effect; inactive = no such curve, though single readings can be large or run the other way.", "data": [{"smiles": "CN(Cc1ccco1)Cc1ccc(O)c2ncccc12", "values": [{"measurement": "Potency", "setting": "[1]", "result": "11.3 µM (active)"}, {"measurement": "Potency", "setting": "[2]", "result": "2.52 µM (active)"}, {"measurement": "Potency", "setting": "[3]", "result": "inactive"}]}, {"smiles": "CC(=O)Nc1sc2c(c1-c1cccc3[nH]ncc13)CCNC2", "values": [{"measurement": "Potency", "setting": "[1]", "result": "12.7 µM (active)"}, {"measurement": "Potency", "setting": "[2]", "result": "10.1 µM (active)"}, {"measurement": "Potency", "setting": "[4]", "result": "11.3 µM (active)"}]}, {"smiles": "C=CC(N)CCC(=O)O", "note": "(stereo not given)", "values": [{"measurement": "Potency", "setting": "[5]", "result": "inactive"}]}, {"smiles": "C=CC(=O)N1CCC[C@@H](n2nc(-c3cccc(C(=O)Nc4ccc(C(C)C)c(C)c4)c3)c3c(N)ncnc32)C1", "values": [{"measurement": "Potency", "setting": "[5]", "result": "inactive"}, {"measurement": "Potency", "setting": "[3]", "result": "inactive"}]}, {"smiles": "CC(=O)N1CCN(c2cccc(Nc3nn4c(=O)c5ccccc5nc4s3)c2)CC1", "values": [{"measurement": "Potency", "setting": "[3]", "result": "inactive"}]}, {"smiles": "CN(C)c1cccc(-c2nnc(N3CCC(C(N)=O)CC3)s2)c1", "values": [{"measurement": "Potency", "setting": "[3]", "result": "inactive"}]}, {"smiles": "O=C1CCCC2=C1C1(CCOCC1)N=C(Nc1nc3ccccc3o1)N2", "values": [{"measurement": "Potency", "setting": "[3]", "result": "inactive"}]}, {"smiles": "O=C1CCc2cc([S+](=O)([O-])Nc3ccc(Cl)c(Cl)c3)c(NCCCO)cc2N1", "values": [{"measurement": "Potency", "setting": "[3]", "result": "inactive"}]}, {"smiles": "O=C(Nc1ccc2ccccc2c1)Nc1nnc(-c2ccccn2)s1", "values": [{"measurement": "Potency", "setting": "[3]", "result": "inactive"}]}, {"smiles": "Cc1csc(CNc2ncnc3ccc(-c4ccc(C(C)O)o4)cc23)n1", "note": "(stereo not given)", "values": [{"measurement": "Potency", "setting": "[2]", "result": "5.65 µM (active)"}, {"measurement": "Potency", "setting": "[3]", "result": "inactive"}, {"measurement": "Potency", "setting": "[4]", "result": "11.3 µM (active)"}]}, {"smiles": "CN1CCN(c2cccc(Nc3nn4c(=O)c5ccc(Br)cc5nc4s3)c2)CC1", "values": [{"measurement": "Potency", "setting": "[3]", "result": "inactive"}]}, {"smiles": "O=C(O)c1ccc(CSc2nnc(-c3cccc([S+](=O)([O-])N4CCCC4)c3)n2-c2ccccc2)cc1", "values": [{"measurement": "Potency", "setting": "[3]", "result": "inactive"}]}, {"smiles": "O=C(O)C1NCc2[nH]cnc2C1c1ccccc1", "note": "(stereo not given)", "values": [{"measurement": "Potency", "setting": "[2]", "result": "4 µM (active)"}, {"measurement": "Potency", "setting": "[3]", "result": "inactive"}, {"measurement": "Potency", "setting": "[4]", "result": "11.3 µM (active)"}]}, {"smiles": "COc1ccc(C2c3ccc4ccccc4c3Oc3ncn(CCN4CCOCC4)c(=N)c32)cc1OC", "note": "(stereo not given)", "values": [{"measurement": "Potency", "setting": "[3]", "result": "inactive"}]}, {"smiles": "Cc1cc(C)nc(NC(=S)N2CCN(c3cccc(OC(F)(F)F)c3)CC2)c1", "values": [{"measurement": "Potency", "setting": "[3]", "result": "inactive"}]}, {"smiles": "CCOc1ccc(C(=O)N2CCN(Cc3cc(=O)n4nc(-c5cccc(OC)c5)sc4n3)CC2)cc1", "values": [{"measurement": "Potency", "setting": "[2]", "result": "inactive"}, {"measurement": "Potency", "setting": "[4]", "result": "6.47 µM (active)"}]}, {"smiles": "O=S1(=O)N=C(Sc2cccc3cccnc23)c2ccccc21", "values": [{"measurement": "Potency", "setting": "[2]", "result": "inactive"}, {"measurement": "Potency", "setting": "[3]", "result": "inactive"}, {"measurement": "Potency", "setting": "[4]", "result": "15.9 µM (active)"}]}, {"smiles": "O=C(Nc1ncnc2c1C(c1ccccc1)c1c(ccc3ccccc13)O2)c1ccccc1", "note": "(stereo not given)", "values": [{"measurement": "Potency", "setting": "[3]", "result": "inactive"}]}, {"smiles": "Cc1c(C(=O)OCc2ccco2)[nH]c2c1C(=O)CC(c1ccco1)C2", "note": "(stereo not given)", "values": [{"measurement": "Potency", "setting": "[2]", "result": "3.18 µM (active)"}, {"measurement": "Potency", "setting": "[3]", "result": "inactive"}, {"measurement": "Potency", "setting": "[4]", "result": "1.42 µM (active)"}]}, {"smiles": "O=[N+]([O-])c1cc(C(F)(F)F)ccc1N1CCN(C(=S)Nc2cc(Cl)ccn2)CC1", "values": [{"measurement": "Potency", "setting": "[2]", "result": "14.2 µM (active)"}, {"measurement": "Potency", "setting": "[3]", "result": "inactive"}, {"measurement": "Potency", "setting": "[4]", "result": "5.04 µM (active)"}]}, {"smiles": "COc1ccc(-c2cnc(N3CCC(C(N)=O)CC3)s2)cc1OC", "values": [{"measurement": "Potency", "setting": "[3]", "result": "inactive"}]}, {"smiles": "O=C1CCCC2=C1C1(CCSCC1)N=C(Nc1nc3ccccc3o1)N2", "values": [{"measurement": "Potency", "setting": "[3]", "result": "inactive"}]}, {"smiles": "O=C(c1ccccc1O)N(Cc1ccco1)Cc1cccs1", "values": [{"measurement": "Potency", "setting": "[2]", "result": "22.5 µM (active)"}, {"measurement": "Potency", "setting": "[3]", "result": "inactive"}, {"measurement": "Potency", "setting": "[4]", "result": "11.3 µM (active)"}]}, {"smiles": "CC(=O)Nc1sc2c(c1-c1nc3ccccc3s1)CCN(C1COC1)C2", "values": [{"measurement": "Potency", "setting": "[2]", "result": "14.2 µM (active)"}, {"measurement": "Potency", "setting": "[3]", "result": "inactive"}, {"measurement": "Potency", "setting": "[4]", "result": "4 µM (active)"}]}, {"smiles": "COc1ccc2c(=O)n3nc(Nc4ccc5c(c4)CCC5)sc3nc2c1", "values": [{"measurement": "Potency", "setting": "[3]", "result": "inactive"}]}, {"smiles": "OCc1ccc(-c2ccc3ncnc(NCc4nccs4)c3c2)o1", "values": [{"measurement": "Potency", "setting": "[2]", "result": "14.2 µM (active)"}, {"measurement": "Potency", "setting": "[3]", "result": "inactive"}, {"measurement": "Potency", "setting": "[4]", "result": "4 µM (active)"}]}, {"smiles": "Cc1ccc(-c2nc3ccccc3s2)cc1NC(=O)c1ccc(-c2cccc(Cl)c2)o1", "values": [{"measurement": "Potency", "setting": "[2]", "result": "22.5 µM (active)"}, {"measurement": "Potency", "setting": "[3]", "result": "inactive"}, {"measurement": "Potency", "setting": "[4]", "result": "8.96 µM (active)"}]}, {"smiles": "Cc1cc(C)nc(NC(=S)N2CCN(c3cc(C(F)(F)F)nc4ccc(C(F)(F)F)cc34)CC2)c1", "values": [{"measurement": "Potency", "setting": "[3]", "result": "inactive"}]}, {"smiles": "COc1ccc(-c2ccc3ncnc(NCc4cccs4)c3c2)cc1OC", "values": [{"measurement": "Potency", "setting": "[3]", "result": "inactive"}]}, {"smiles": "O=C(CN(Cc1cccc2ccccc12)C1CC1)Nc1ccc(N2CCOCC2)cc1", "values": [{"measurement": "Potency", "setting": "[2]", "result": "11.3 µM (active)"}, {"measurement": "Potency", "setting": "[3]", "result": "inactive"}]}, {"smiles": "CC(C)c1cccc(-n2cnc3cc(C(=O)N4CCCCC4)ccc32)c1", "values": [{"measurement": "Potency", "setting": "[3]", "result": "inactive"}]}, {"smiles": "CCOC(=O)c1c(-c2ccc(C)o2)csc1NC(=O)CSc1nnnn1-c1ccccc1", "values": [{"measurement": "Potency", "setting": "[2]", "result": "5.04 µM (active)"}, {"measurement": "Potency", "setting": "[3]", "result": "inactive"}, {"measurement": "Potency", "setting": "[4]", "result": "0.4 µM (active)"}]}, {"smiles": "NC(=O)C1CCN(c2nc(-c3ccc(OC(F)(F)F)cc3)cs2)CC1", "values": [{"measurement": "Potency", "setting": "[3]", "result": "inactive"}]}, {"smiles": "NC(=O)C1CCN(c2nc(-c3cccc4sc5ccccc5c34)cs2)CC1", "values": [{"measurement": "Potency", "setting": "[3]", "result": "inactive"}]}, {"smiles": "Cc1ccnc(NC(=S)N2CCN(c3cccc(C(F)(F)F)c3)CC2)n1", "values": [{"measurement": "Potency", "setting": "[3]", "result": "inactive"}]}, {"smiles": "c1ccc(-n2ccc(-c3nnc4n3CCCCC4)c2)cc1", "values": [{"measurement": "Potency", "setting": "[3]", "result": "inactive"}]}, {"smiles": "O=C(Nc1ccc(-c2nc3ccccc3[nH]2)cc1)c1ccc2ncsc2c1", "values": [{"measurement": "Potency", "setting": "[3]", "result": "inactive"}]}, {"smiles": "Cc1cc(C)nc(NC(=S)N2CCN(c3ccc4c(c3)OCO4)CC2)c1", "values": [{"measurement": "Potency", "setting": "[3]", "result": "inactive"}]}, {"smiles": "Cc1ccc(CN(C)c2ncnc3ccc(-c4ccc(CO)o4)cc23)o1", "values": [{"measurement": "Potency", "setting": "[2]", "result": "11.3 µM (active)"}, {"measurement": "Potency", "setting": "[3]", "result": "inactive"}, {"measurement": "Potency", "setting": "[4]", "result": "2.52 µM (active)"}]}, {"smiles": "O=c1c2ccccc2nc2sc(NCc3ccccc3)nn12", "values": [{"measurement": "Potency", "setting": "[3]", "result": "inactive"}]}, {"smiles": "O=C1CCc2cc(S(=O)(=O)Nc3ccccn3)ccc2N1", "values": [{"measurement": "Potency", "setting": "[3]", "result": "inactive"}]}, {"smiles": "CCOc1cccc(-c2cc(-c3n[nH]c(=S)n3CC)c3ccccc3n2)c1", "values": [{"measurement": "Potency", "setting": "[3]", "result": "inactive"}]}, {"smiles": "O=C1CCCC2=C1C(c1ccn[nH]1)N=C(Nc1nc3ccccc3o1)N2", "note": "(stereo not given)", "values": [{"measurement": "Potency", "setting": "[3]", "result": "inactive"}]}, {"smiles": "Cn1nnnc1Sc1ncnc2scc(I)c12", "values": [{"measurement": "Potency", "setting": "[2]", "result": "inactive"}, {"measurement": "Potency", "setting": "[3]", "result": "inactive"}, {"measurement": "Potency", "setting": "[4]", "result": "25.2 µM (active)"}]}]}
